# Laboratory results as given in PubChem BioAssay AID1259373 (The Scripps Research Institute Molecular Screening Center, 2018).
# The other results are listed elsewhere or left out. Unmarked numbers belong to inactive results. The rule behind the calls is not given here.
# Assay: AlphaScreen optical interference compounds, dose response, counter-screen, biochemical, HTS (AID 1259373)
# Conditions: AlphaScreen optical interference counterscreen, cell-free
smiles,measurement,value
CCOC(=O)C1C2NC(=S)N(CC)C1(C)Oc1ccc(Cl)cc12 (stereo unspecified),IC50,> 8.6 µM
